# Test results from PubChem BioAssay (NCATS).
# Unmarked numbers belong to inactive results. Inconclusive results are not listed. Entries that show only a call come without a potency. Calls of active or inactive are those of the source. Unless noted, the call rests on the fitted dose curve; in most records, active means well fitted curve in the direction sought with a large enough effect; inconclusive means small, poorly fitted or top-dose-only effect, or another doubt; inactive means no such curve, though single readings can be large; an effect the other way counts as inactive or inconclusive.
# Legend:
# [1] = AP1 Signaling Pathway (AID 357; active means well fitted curve in either direction with a large enough effect, not every such curve was filed as active;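 further: ME-180 reporter cells stimulated with EGF at its EC50 level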); conditions: ME-180 AP-1-bla reporter, EGF-induced, beta-lactamase ratio, 5 h; at 17.2 µM (top of the series) unless noted
# Outline: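 Beta-lactamase reporter under AP-1 response element, ME-180 background. Stimulus: EC50 EGF. Compound exposure 5 h, 37 °C. Detection: CCF4, 2.5 h RT, 460/530 nm. Values: AC50 from titration.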
# [2] = molecular target: Cytochrome P450 1A2 (Homo sapiens) (UniProt P05177); test: p450-cyp1a2 (AID 410; calls by dose curve; further: potency means the concentration at half of the fitted maximal effect)
# Chain of Cytochrome P450 1A2 (Homo sapiens) (P05177 whole entry, looked up): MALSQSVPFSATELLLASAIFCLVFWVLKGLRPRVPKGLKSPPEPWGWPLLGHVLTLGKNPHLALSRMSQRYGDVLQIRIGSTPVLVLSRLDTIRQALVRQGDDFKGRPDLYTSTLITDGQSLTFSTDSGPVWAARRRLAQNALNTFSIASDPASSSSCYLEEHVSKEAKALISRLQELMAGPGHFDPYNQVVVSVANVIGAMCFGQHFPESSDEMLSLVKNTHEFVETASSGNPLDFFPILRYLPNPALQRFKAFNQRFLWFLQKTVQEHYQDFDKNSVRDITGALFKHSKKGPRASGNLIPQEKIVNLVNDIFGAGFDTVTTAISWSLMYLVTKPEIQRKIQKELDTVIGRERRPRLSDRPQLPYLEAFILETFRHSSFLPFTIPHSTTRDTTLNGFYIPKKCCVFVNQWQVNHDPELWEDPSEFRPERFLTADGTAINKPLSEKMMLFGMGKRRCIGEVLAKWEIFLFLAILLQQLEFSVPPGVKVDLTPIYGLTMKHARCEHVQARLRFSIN
# Outline: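 O-Demethylation of luciferin 6' methyl ether by human CYP1A2 is monitored as luciferase luminescence. Substrate sits at Km (100uM); enzyme is 20nM. Values are scaled to 57 uM furafylline as maximal inhibition.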
# [3] = Stat Signaling Pathway (AID 446; active means well fitted curve in either direction with a large enough effect, not every such curve was filed as active;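 further: ME-180 cervical cancer cells given 40 pM IL-6 alongside compound; SIE-controlled beta-lactamase reporter measured as 460/530 nm FRET emission ratio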); conditions: ME-180 (cervical carcinoma) SIE beta-lactamase reporter, IL-6 stimulated, 5 h; at 17.2 µM (top of the series) unless noted
# Outline: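 Normalization used AC90 stimulation (300 pM IL-6) and AC90 inhibition (125 nM pan-JAK inhibitor at 40 pM IL-6). The underlying signal is SIE-driven beta-lactamase in ME-180 cells after 5 h IL-6 exposure with compound.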
# [4] = molecular target: Mitogen-activated protein kinase 10 (Mus musculus) (UniProt Q61831); test: JNK3 AlphaScreen Assay (AID 530; active means well fitted curve in either direction with a large enough effect, not every such curve was filed as active;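 further: kinase came from lysate of stimulated human HepG2 cells; signal reports phosphorylation of biotinylated GST-cJun 1-79 at Ser73 with 10 µM ATP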)
# Outline: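 qHTS titrations with 15 min compound pre-incubation before adding ATP (10 uM final). Read-out: AlphaScreen of Ser73-phosphorylated biotin-GST-cJun using HepG2 lysate JNK3 activated by IL-1β and TNFα.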
# [5] = molecular target: 3',5'-cyclic-AMP phosphodiesterase 4B (Homo sapiens) (UniProt Q07343); test: qHTS Assay for Inhibitors of PDE-IV (AID 607; active means well fitted activation curve with a large enough effect in the main read-out, with a control signal flat, not every such curve was filed as active)
# Chain of 3',5'-cyclic-AMP phosphodiesterase 4B (Homo sapiens) (Q07343 whole entry, looked up): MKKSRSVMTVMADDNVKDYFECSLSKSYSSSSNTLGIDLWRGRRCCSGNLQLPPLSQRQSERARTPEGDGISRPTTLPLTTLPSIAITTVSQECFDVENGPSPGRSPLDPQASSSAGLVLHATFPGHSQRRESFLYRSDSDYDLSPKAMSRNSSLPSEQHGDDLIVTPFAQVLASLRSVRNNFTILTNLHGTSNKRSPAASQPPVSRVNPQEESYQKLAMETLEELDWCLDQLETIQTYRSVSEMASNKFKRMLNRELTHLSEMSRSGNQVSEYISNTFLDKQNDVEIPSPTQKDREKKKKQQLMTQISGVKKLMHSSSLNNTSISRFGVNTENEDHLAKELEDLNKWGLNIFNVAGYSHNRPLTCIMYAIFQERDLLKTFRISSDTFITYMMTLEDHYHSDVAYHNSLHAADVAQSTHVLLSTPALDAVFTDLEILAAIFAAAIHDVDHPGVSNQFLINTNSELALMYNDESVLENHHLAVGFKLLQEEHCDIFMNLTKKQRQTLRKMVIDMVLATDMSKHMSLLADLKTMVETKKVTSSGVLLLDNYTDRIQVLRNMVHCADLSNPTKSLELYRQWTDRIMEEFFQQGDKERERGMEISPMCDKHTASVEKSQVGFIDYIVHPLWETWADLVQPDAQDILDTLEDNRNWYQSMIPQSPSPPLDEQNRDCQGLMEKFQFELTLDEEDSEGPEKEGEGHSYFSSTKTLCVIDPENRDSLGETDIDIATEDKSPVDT
# Outline: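 HEK293 ACTOne cells with CNG channel (1000/well), endogenous PDE4; membrane potential dye, compounds up to 22.9 uM final. Fluorescence Ex 535/Em 590; RO 20-1724 (100 uM final) as reference.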
# [6] = molecular target: Guanine nucleotide-binding protein G(i) subunit alpha-1 (Homo sapiens) (UniProt P63096); test: qHTS Assay for Inhibitors of RGS12 GoLoco Motif Activity (Green Fluorophore) (AID 879);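 further: negative values mean loss of peptide binding seen as reduced polarization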
# Chain of Guanine nucleotide-binding protein G(i) subunit alpha-1 (Homo sapiens) (P63096 whole entry, looked up): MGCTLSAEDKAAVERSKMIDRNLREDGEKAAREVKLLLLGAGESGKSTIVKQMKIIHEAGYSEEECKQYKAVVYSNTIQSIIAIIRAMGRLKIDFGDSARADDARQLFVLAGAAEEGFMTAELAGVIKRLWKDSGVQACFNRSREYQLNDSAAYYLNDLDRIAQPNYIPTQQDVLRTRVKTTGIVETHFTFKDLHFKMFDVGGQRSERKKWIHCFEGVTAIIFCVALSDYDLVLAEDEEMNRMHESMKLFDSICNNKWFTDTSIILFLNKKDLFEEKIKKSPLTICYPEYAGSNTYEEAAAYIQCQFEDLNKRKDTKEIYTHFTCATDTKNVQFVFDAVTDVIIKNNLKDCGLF
# Outline: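 A drop in FITC polarization marked displacement of the FITC-tagged RGS12 GoLoco peptide (10 nM) from Gαi1 (50 nM). Compounds were incubated 10 min at room temperature in Tris pH 7.5 buffer containing 150 mM NaCl, 0.1 mM GDP and 0.05% NP40; unlabeled peptide titration served as control.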
# [7] = molecular target: Cytochrome P450 2C19 (Homo sapiens) (UniProt P33261); test: qHTS Assay for Inhibitors and Substrates of Cytochrome P450 2C19 (AID 899); further: nearly all actives have a fitted effect of over 60% in size
# Outline: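 Luminescence readout of luciferin formed from 10uM Luciferin-H EGE (KM level) by 5 nM CYP2C19 in 50mM KPO4. 60 min NADPH-driven reaction at 37C after 10 min compound preincubation; data scaled to 57uM ketoconazole inhibition.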
# [8] = qHTS Assay for Identification of Small Molecule Agonists for Thrombopoietin (TPO) Signaling Pathway (AID 917)
# Outline: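 Quantitative HTS for pathway activators: compounds were pin-transferred onto IL-3-starved Ba/F3 cells expressing human TPO receptor, TPO was added at its EC50 (26 pM final), and after 24 hrs at 37 C reporter luciferase was measured.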
# [9] = molecular target: Pyruvate kinase (Leishmania mexicana) (UniProt Q27686); test: qHTS Validation Assay for Inhibitors of Leishmania Mexicana Pyruvate Kinase (AID 945)
# Chain of Pyruvate kinase (Leishmania mexicana) (Q27686 2-499 E452W): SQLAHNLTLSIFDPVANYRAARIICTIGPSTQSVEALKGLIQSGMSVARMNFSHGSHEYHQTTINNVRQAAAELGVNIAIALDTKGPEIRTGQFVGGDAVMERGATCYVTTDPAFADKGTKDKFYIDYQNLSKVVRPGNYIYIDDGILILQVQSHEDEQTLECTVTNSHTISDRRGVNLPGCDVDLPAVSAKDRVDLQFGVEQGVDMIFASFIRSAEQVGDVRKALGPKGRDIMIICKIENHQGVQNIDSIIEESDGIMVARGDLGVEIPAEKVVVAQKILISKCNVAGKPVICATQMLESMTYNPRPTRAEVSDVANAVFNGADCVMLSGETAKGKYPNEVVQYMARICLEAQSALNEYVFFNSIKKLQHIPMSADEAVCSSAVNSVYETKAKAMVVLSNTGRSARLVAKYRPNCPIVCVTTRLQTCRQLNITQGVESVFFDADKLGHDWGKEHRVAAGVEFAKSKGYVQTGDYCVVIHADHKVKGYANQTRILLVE
# Outline: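 Substrate mix (0.5 mM PEP, 0.1 mM ADP, 7 mM MgCl2, 50 mM KCl, pH 7.2 imidazole) received compound by pin tool, then 0.2 nM LmPYK E451W. After 1 h at room temperature, PKLight was added and luminescence measured.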
# [10] = molecular target: Pyruvate kinase PKM (Homo sapiens) (UniProt P14618); test: qHTS Assay for Activators of Human Muscle Pyruvate Kinase (AID 954; active means well fitted curve in the direction sought with a large enough effect, not every such curve was filed as active)
# Chain of Pyruvate kinase PKM (Homo sapiens) (P14618 whole entry, looked up): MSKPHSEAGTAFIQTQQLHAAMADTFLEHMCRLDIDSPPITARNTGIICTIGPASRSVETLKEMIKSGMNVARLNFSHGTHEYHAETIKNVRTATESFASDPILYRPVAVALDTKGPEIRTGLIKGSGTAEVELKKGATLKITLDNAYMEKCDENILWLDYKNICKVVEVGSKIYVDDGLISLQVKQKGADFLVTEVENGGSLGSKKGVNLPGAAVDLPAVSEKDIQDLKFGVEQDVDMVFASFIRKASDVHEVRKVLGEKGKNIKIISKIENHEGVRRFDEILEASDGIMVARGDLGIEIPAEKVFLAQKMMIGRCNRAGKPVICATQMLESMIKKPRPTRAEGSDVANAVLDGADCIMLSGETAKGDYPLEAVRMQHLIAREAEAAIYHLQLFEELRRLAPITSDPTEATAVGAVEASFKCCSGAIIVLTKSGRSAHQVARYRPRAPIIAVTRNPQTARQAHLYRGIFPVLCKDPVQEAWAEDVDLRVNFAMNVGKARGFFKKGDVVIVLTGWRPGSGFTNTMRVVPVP
# Outline: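 Compound pinned into substrate mix (0.5 mM PEP, 0.1 mM ADP), then 0.1 nM PKM2 added; 1 h, RT. Stop/detection luciferase reagent added, luminescence read. Normalized to no-inhibition and no-enzyme or reference-inhibitor controls.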
# [11] = molecular target: Alpha-galactosidase A (Homo sapiens) (UniProt P06280); test: Counterscreen for Glucocerebrosidase Inhibitors: qHTS Assay for Human alpha-Galactosidase at pH 4.5 (AID 992)
# Chain of Alpha-galactosidase A (Homo sapiens) (P06280 whole entry, looked up): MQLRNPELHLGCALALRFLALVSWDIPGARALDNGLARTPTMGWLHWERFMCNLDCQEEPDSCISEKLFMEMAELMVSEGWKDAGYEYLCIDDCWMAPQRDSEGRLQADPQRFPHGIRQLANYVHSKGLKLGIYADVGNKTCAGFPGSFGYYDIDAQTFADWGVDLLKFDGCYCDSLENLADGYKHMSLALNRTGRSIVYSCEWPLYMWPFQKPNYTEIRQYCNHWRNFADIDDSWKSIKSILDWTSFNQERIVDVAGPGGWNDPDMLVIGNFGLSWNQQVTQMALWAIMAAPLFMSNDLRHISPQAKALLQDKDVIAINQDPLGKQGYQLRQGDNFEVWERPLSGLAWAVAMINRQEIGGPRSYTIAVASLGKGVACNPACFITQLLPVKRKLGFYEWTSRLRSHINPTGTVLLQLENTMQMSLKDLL
# Outline: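 Steps: enzyme (2 nM final), then compound across 0.7 nM to 77 uM, then 80 uM fluorogenic galactopyranoside substrate; incubate 20 min at room temperature; quench at pH 10; measure fluorescence at 365/440 nm.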
# [12] = molecular target: alpha-glucosidase (Oryza sativa, rice) (UniProt Q653V4); test: Counterscreen for Glucocerebrosidase Inhibitors: qHTS Assay for Rice alpha-Glucosidase at pH 5.0 (AID 997)
# Outline: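 Endpoint fluorogenic assay at pH 5.0: compounds (0.7 nM to 77 uM) titrated against 4 nM rice enzyme and 400 uM 4-MU-alpha-glucoside for 20 min at room temperature; NaOH/glycine stop, read ex 365/em 440 nm, Hill-fitted AC50.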
# [13] = molecular target: Glucocorticoid receptor (Homo sapiens) (UniProt P04150); test: GR-GFP Redistribution (AID 450;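 active means compounds whose dose series gives a full or clear partial fitted curve of increased nuclear translocation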; further: potency means the concentration at half of the fitted maximal effect)
# Chain of Glucocorticoid receptor (Homo sapiens) (P04150 whole entry, looked up, the tested form may be a part): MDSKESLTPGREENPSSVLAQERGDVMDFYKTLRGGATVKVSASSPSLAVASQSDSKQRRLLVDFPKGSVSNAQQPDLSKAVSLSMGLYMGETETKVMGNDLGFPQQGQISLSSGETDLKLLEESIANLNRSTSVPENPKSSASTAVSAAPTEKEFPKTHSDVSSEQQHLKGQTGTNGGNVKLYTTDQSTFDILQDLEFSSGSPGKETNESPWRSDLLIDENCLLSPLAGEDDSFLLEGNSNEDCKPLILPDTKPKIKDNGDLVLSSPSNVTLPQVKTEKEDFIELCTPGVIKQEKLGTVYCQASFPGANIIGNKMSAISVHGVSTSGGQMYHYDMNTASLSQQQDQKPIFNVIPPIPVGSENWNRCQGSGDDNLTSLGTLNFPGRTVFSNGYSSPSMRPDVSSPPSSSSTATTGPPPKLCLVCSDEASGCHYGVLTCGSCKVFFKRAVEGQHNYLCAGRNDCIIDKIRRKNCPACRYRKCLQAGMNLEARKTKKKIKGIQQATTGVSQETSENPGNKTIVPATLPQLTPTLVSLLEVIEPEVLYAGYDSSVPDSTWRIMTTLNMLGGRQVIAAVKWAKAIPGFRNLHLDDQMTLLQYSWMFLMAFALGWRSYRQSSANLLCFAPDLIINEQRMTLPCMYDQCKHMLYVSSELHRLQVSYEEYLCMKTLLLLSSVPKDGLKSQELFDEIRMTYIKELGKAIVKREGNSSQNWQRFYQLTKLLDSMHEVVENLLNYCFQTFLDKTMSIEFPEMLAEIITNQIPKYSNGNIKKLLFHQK
# [14] = molecular target: Glucocorticoid receptor (Homo sapiens) (UniProt P04150); test: GR-EFC Redistribution (AID 451; calls by dose curve; further: potency means the concentration at half of the fitted maximal effect); conditions: CHO-K1 GR-EFC translocation, beta-gal luminescence, 2 h
# Outline: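 Translocation of GR-ED fusion to nuclear EA restores b-gal, read by luminescence after 1 h room-temperature detection. Engineered CHO-K1 biosensor cells, 1,000/well, exposed 2 h at 37 C to titrations up to 46 uM final.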
# [15] = molecular target: Cytochrome P450 3A4 (Homo sapiens) (UniProt P08684); test: qHTS Assay for Inhibitors and Substrates of Cytochrome P450 3A4 (AID 884); further: nearly all actives have a fitted effect of over 50% in size
# Chain of Cytochrome P450 3A4 (Homo sapiens) (P08684 whole entry, looked up): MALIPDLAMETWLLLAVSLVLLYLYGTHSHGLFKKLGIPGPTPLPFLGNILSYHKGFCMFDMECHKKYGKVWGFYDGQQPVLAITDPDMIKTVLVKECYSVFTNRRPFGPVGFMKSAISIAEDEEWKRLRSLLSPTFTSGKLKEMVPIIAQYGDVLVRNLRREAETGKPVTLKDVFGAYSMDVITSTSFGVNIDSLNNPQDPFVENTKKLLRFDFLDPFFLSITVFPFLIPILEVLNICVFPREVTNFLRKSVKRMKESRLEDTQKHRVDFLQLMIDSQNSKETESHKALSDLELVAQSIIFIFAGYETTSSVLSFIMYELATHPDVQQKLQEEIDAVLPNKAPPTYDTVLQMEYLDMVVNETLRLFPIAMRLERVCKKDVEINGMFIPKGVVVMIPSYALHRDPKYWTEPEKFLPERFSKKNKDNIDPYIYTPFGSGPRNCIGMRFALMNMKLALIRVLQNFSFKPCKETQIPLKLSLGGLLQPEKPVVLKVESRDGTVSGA
# Outline: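 Luminescent readout of luciferin produced by CYP3A4 (20 nM) dealkylation of Luciferin-PPXE, 25 uM (its KM). NADPH-driven reaction ran 60 min at RT after 10 min compound preincubation; data scaled to 57 uM ketoconazole as 100% inhibition.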
# [16] = molecular target: Cytochrome P450 3A4 (Homo sapiens) (UniProt P08684); test: qHTS Assay for Activators of Cytochrome P450 3A4 (AID 885); further: nearly all actives have a fitted effect of over 65% in size
# Outline: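 Human CYP3A4 dealkylates Luciferin-PPXE to luciferin, which luciferase detection converts to light. Substrate was at its KM (25uM), buffer 200mM KPO4, reaction 60 min at RT.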
# [17] = molecular target: Muscarinic acetylcholine receptor M1 (Rattus norvegicus) (UniProt P08482); test: qHTS Assay for Antagonists of Acetylcholine Muscarinic M1 Receptor: Kinetic Measurement of Intracellular Calcium Response (AID 943); further: nearly all actives have a fitted effect of over 75% in size; further: potency means the concentration at half of the fitted maximal effect;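 on activity change, negative = inhibition: Fluo-4 calcium signal as peak divided by basal fluorescence over 4 min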
# Chain of Muscarinic acetylcholine receptor M1 (Rattus norvegicus) (P08482 whole entry, looked up): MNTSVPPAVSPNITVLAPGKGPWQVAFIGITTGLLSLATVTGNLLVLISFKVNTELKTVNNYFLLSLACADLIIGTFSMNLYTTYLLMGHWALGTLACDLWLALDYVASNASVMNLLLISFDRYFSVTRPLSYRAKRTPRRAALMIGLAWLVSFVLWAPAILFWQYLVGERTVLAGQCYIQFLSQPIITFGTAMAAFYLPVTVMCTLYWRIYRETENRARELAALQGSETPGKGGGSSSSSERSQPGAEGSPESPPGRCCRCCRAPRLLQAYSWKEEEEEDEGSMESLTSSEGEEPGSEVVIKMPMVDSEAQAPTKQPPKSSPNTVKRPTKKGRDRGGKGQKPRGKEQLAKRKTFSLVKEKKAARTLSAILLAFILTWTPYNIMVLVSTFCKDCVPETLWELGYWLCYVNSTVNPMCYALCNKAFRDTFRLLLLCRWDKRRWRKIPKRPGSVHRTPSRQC
# Outline: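 Antagonism is measured as inhibition of the carbachol-evoked calcium rise in CHO cells transfected with rat M1. Cells are dye-loaded, exposed to compound for 10 min, then stimulated with 100 nM carbachol (EC80).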
# [18] = molecular target: Muscarinic acetylcholine receptor M1 (Rattus norvegicus) (UniProt P08482); test: qHTS Assay for Antagonists of Acetylcholine Muscarinic M1 Receptor: Measurement of IP-One Response (AID 944); further: nearly all actives have a fitted effect of over 75% in size
# Outline: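 Antagonist mode with rat M1 receptor transfected into CHO cells. Compound is added first for 10 min, carbachol at its EC80 follows for 30 min, and lysis reagents then allow TR-FRET detection of accumulated IP1.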
# [19] = NFAT Signaling Pathway (AID 444; active means well fitted curve in either direction with a large enough effect, not every such curve was filed as active;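 further: carbachol stimulus at about its EC50 of 1 µM final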); conditions: Jurkat NFAT-bla M1, carbachol, beta-lactamase ratio, 5 h; at 17.2 µM (top of the series) unless noted
# Outline: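 Read-out: CCF4 FRET ratio (460 nm/530 nm) after 1 h RT dye loading, used for %activity and AC50 from titration series. Cells: Jurkat NFAT-β-lactamase/M1 line, treated with compound plus 1 uM carbachol for 5 h, 37 °C.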
compound,measurement,setting,value
COc1cc2nc(N3CCN(C(=O)[C@H]4COc5ccccc5O4)CC3)nc(N)c2cc1OC,"activity change, negative = inhibition",[1],-28.6% [at 38 µM]
same,Potency,[2],inactive
same,"activity, negative = inhibition",[3],-8.72% [at 38 µM]
same,Potency,[4],inactive
same,Potency,[5],inactive
same,outcome,[6],inactive
same,outcome,[7],inactive
same,Potency,[8],inactive
same,Potency,[9],inactive
same,outcome,[10],inactive
same,outcome,[11],inactive
same,outcome,[12],inactive
COc1cc2nc(N3CC=[N+](C(=O)c4ccco4)CC3)nc(N)c2cc1OC,"activity change, negative = inhibition",[1],-19.6% [at 38 µM]
same,Potency,[2],12.6 µM (active)
same,Potency,[13],> 46 µM
same,Potency,[14],> 46 µM
same,Potency,[5],inactive
same,outcome,[6],inactive
same,Potency,[15],inactive
same,Potency,[9],inactive
same,outcome,[10],inactive
same,outcome,[11],inactive
same,outcome,[12],inactive
O=C1[C@@H]2C=CC=CC2=NC(=S)N1CCN1CCC(=C(c2ccc(F)cc2)c2ccc(F)cc2)CC1,"activity change, negative = inhibition",[1],26.4% [at 38 µM]
same,Potency,[2],inactive
same,"activity, negative = inhibition",[3],6.96% [at 38 µM]
same,Potency,[13],> 46 µM
same,Potency,[14],> 46 µM
same,Potency,[4],inactive
same,Potency,[16],inactive
same,Potency,[8],inactive
same,Potency,[17],inactive
same,Potency,[18],inactive
same,Potency,[9],inactive
same,outcome,[10],inactive
same,outcome,[11],inactive
same,outcome,[12],inactive
Cc1c(Cl)cccc1N1C(=O)C2ON(c3ccccc3)C(c3cccnc3)C2C1=O (stereo not given),"activity change, negative = inhibition",[1],4.21%
same,"activity change, negative = inhibition",[19],0.827%
same,"activity, negative = inhibition",[3],0.542%
Cc1cc(=O)oc(C)c1C(=O)NCC(C)NC(=O)c1c(C)cc(=O)oc1C (stereo not given),"activity change, negative = inhibition",[1],0.223%
same,"activity change, negative = inhibition",[19],10.2%
COc1cccc2c1[C@@H]1CN(CCCCn3c(=O)[nH]c4c(sc5ncc(-c6ccccc6)nc54)c3=O)C[C@H]1CO2,"activity change, negative = inhibition",[1],4.55% [at 38 µM]
same,Potency,[2],31.6 µM (active)
same,"activity, negative = inhibition",[3],22.8% [at 38 µM]
same,Potency,[13],> 46 µM
same,Potency,[14],> 46 µM
same,outcome,[6],inactive
same,Potency,[16],inactive
same,Potency,[17],11.2 µM (active)
same,Potency,[18],inactive
same,Potency,[9],inactive
same,outcome,[10],inactive
same,outcome,[11],inactive
same,outcome,[12],inactive
